Measurements reported in PubChem BioAssay (EPA / NIEHS).
Records with an inconclusive call do not appear. The source made the active and inactive calls. Rule for the calls, unless noted: active = hit-call score of the fitted dose curve at least 0.9, where 1 is the maximum; inactive = score below 0.9.

Tests used:
[1] = biological target: Paired box protein Pax-6 (Homo sapiens) (UniProt P26367); assay: ATG_Pax6_CIS: Attagene CIS-FACTORIAL HepG2 Assay for human Paired Box 6 (PAX6) (AID 2282956); conditions: HepG2 CIS-FACTORIAL PAX6 reporter transcription, RNA readout; actives raise or lower the signal
In short: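 Multiplexed cis-reporter HepG2 system; 24 h treatment; reporter mRNA read by RT-PCR/CE fluorescence; bidirectional fit vs DMSO.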

[2] = ATG_PXRE_CIS: Attagene CIS-FACTORIAL HepG2 Assay for human Pregnane X Receptor Element (PXRE) (AID 2282957); conditions: HepG2 Attagene CIS-FACTORIAL PXRE reporter, mRNA; actives raise or lower the signal
In short: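 HepG2 cells transiently transfected with cis-regulated multiple reporter transcription units; endogenous factor activity measured as reporter mRNA 24 h after dosing. RT-PCR, fluorescent primer extension, HpaI digestion, capillary electrophoresis; bidirectional fit versus DMSO baseline.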

[3] = ATG_PPRE_CIS: Attagene CIS-FACTORIAL HepG2 Assay for human Peroxisome Proliferator-activated Response Element (PPRE) (AID 2282958); conditions: HepG2 PPRE cis-element reporter, Attagene transcription factor profiling; actives raise or lower the signal
In short: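 Transcript-level reporter induction in transfected HepG2 cells after 24 h chemical exposure, quantified by fluorescence from RT-PCR products separated by capillary electrophoresis.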

[4] = ATG_RORE_CIS: Attagene CIS-FACTORIAL HepG2 Assay for human RAR-related Orphan Receptor Element (RORE) (AID 2282959); conditions: HepG2 Attagene cis-factorial RORE reporter, mRNA; actives raise or lower the signal
In short: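 Multiplexed reporter assay measuring mRNA induction from a cis promoter element in transiently transfected HepG2 cells after 24 h treatment. Detection via RT-PCR and capillary electrophoresis fluorescence; DMSO serves as baseline.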

[5] = ATG_Sox_CIS: Attagene CIS-FACTORIAL HepG2 Assay for human SRY-box transcription factor (SOX) (AID 2282960); conditions: HepG2 Attagene cis-factorial SOX reporter, mRNA; actives raise or lower the signal
In short: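 Cells were transfected with reporter constructs under cis-regulatory promoters, then exposed to chemicals for 24 h. Reporter transcripts were quantified by fluorescence after RT-PCR and capillary electrophoresis; activity was fitted in both directions against DMSO.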

[6] = biological target: Transcription factor Sp1 (Homo sapiens) (UniProt P08047); assay: ATG_Sp1_CIS: Attagene CIS-FACTORIAL HepG2 Assay for human Specificity Protein 1 (Sp1) (AID 2282961); conditions: HepG2 Sp1 cis-reporter transcription, actives raise or lower the signal
In short: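 Measures mRNA induction of an Sp1-linked reporter in HepG2 cells 24 h post-dosing. Multiplexed reporters read by RT-PCR and capillary electrophoresis; DMSO serves as negative control and baseline.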

[7] = ATG_SREBP_CIS: Attagene CIS-FACTORIAL HepG2 Assay for human Sterol Regulatory Element Binding (SREBP) (AID 2282962); conditions: HepG2 Attagene cis-factorial SREBP reporter, mRNA; actives raise or lower the signal
In short: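 mRNA induction of transfected cis-promoter reporters in HepG2 cells, 24 h post-dose. Detection: RT-PCR with 6-FAM-labelled products, HpaI digest, capillary electrophoresis. DMSO served as negative control and baseline.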

[8] = biological target: Signal transducer and activator of transcription 3 (Homo sapiens) (UniProt P40763); assay: ATG_STAT3_CIS: Attagene CIS-FACTORIAL HepG2 Assay for human Signal Transducer and Activator of Transcription 3 (STAT3) (AID 2282963); conditions: HepG2, Attagene cis-factorial STAT3 reporter transcription; actives raise or lower the signal
In short: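 Values derive from bidirectional fits relative to DMSO of reporter mRNA levels, measured by RT-PCR with capillary electrophoresis, in HepG2 cells carrying transiently transfected cis-regulated reporter units and exposed 24 h.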

[9] = ATG_TA_CIS: Attagene CIS-FACTORIAL HepG2 Assay for human TA Basal Promoter (AID 2282964); conditions: HepG2 Attagene CIS-factorial TA basal promoter reporter; actives raise or lower the signal
In short: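 HepG2 cells transiently transfected with multiplexed cis-promoter reporter units, dosed 24 h. Reporter mRNA measured by RT-PCR, 6-FAM labelling, HpaI digestion and capillary electrophoresis; bidirectional fit versus DMSO baseline, serving as background control.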

[10] = ATG_TCF_b_cat_CIS: Attagene CIS-FACTORIAL HepG2 Assay for human T-Cell-Factor with beta-catenin (TCF/b-cat) (AID 2282965); conditions: HepG2 TCF/beta-catenin cis-reporter transcription, actives raise or lower the signal
In short: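 HepG2, transient MRTU transfection, cis-element-driven reporters (endogenous TFs). 24 h compound exposure. Readout: reporter mRNA by RT-PCR + 6-FAM primer extension, HpaI digest, capillary electrophoresis. Gain/loss fit vs DMSO baseline.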

[11] = ATG_TAL_CIS: Attagene CIS-FACTORIAL HepG2 Assay for human TAL Basal Promoter (AID 2282966); conditions: HepG2 Attagene cis-factorial TAL promoter reporter; actives raise or lower the signal;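 note: background control endpoint measuring basal TAL promoter reporter mRNA not a specific factor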
In short: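 HepG2 cells were transiently transfected with promoter-driven multiplexed reporter units and dosed for 24 h. Reporter mRNA was measured by RT-PCR with capillary electrophoresis fluorescence; bidirectional fits used DMSO as baseline, serving as a background control.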

[12] = biological target: X-box-binding protein 1 (Homo sapiens) (UniProt P17861); assay: ATG_Xbp1_CIS: Attagene CIS-FACTORIAL HepG2 Assay for human X-box Binding Protein 1 (XBP1) (AID 2282972); conditions: HepG2 XBP1 cis-element reporter, Attagene multiplex; actives raise or lower the signal
In short: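 Fluorescence-labelled cDNA fragments from reporter transcripts, separated by capillary electrophoresis, give the signal. Source: HepG2 cells transfected with promoter-driven reporter units, harvested 24 h post-dose. DMSO served as reference for bidirectional curve fitting.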

[13] = ATG_VDRE_CIS: Attagene CIS-FACTORIAL HepG2 Assay for human Vitamin D Receptor Element (VDRE) (AID 2282968); conditions: HepG2 VDRE cis-reporter transcription, actives raise or lower the signal
In short: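 Cell-based multiplexed reporter format in human liver HepG2 cells, 24 h post-dose. Fluorescence from capillary electrophoresis of reporter cDNA gives the signal, with DMSO as negative control and baseline.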

[14] = biological target: Nuclear receptor subfamily 1 group I member 3 (Homo sapiens) (UniProt Q14994); assay: ATG_CAR_TRANS: Attagene TRANS-FACTORIAL HepG2 Assay for human Constitutive Androstane Receptor (CAR) (AID 2282969; active = hit-call score of the fitted dose curve at least 0.9, where 1 is the maximum;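 note: activators raise reporter mRNA above DMSO so AC50 marks induction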); conditions: HepG2 Attagene TRANS-FACTORIAL CAR reporter
In short: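 HepG2 cells transiently transfected with GAL4-UAS reporter units; TRANS format reads activity of exogenous chimeric NR-Gal4 protein. After 24 h dosing, reporter mRNA quantified by RT-PCR, 6-FAM labelling and capillary electrophoresis; gain of signal fitted against DMSO.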

[15] = biological target: Steroid hormone receptor ERR1 (Homo sapiens) (UniProt P11474); assay: ATG_ERRa_TRANS: Attagene TRANS-FACTORIAL HepG2 Assay for human Estrogen-Related Receptor alpha (ERRa) (AID 2282971; active = hit-call score of the fitted dose curve at least 0.9, where 1 is the maximum); conditions: HepG2 Attagene TRANS reporter, ERRa transactivation
In short: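 HepG2 cells transiently transfected with multiplexed GAL4-UAS reporter units reading chimeric ERRa-Gal4 activity; 24 h compound exposure. Reporter mRNA measured by RT-PCR, 6-FAM labelling, HpaI digest and capillary electrophoresis; gain of signal fitted versus DMSO baseline.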

[16] = biological target: Estrogen-related receptor gamma (Homo sapiens) (UniProt P62508); assay: ATG_ERRg_TRANS: Attagene TRANS-FACTORIAL HepG2 Assay for human Estrogen-Related Receptor gamma (ERRg) (AID 2282977; active = hit-call score of the fitted dose curve at least 0.9, where 1 is the maximum;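 note: hits increase reporter signal over DMSO so potencies reflect activators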); conditions: HepG2 Attagene TRANS reporter, ERRg transactivation
In short: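 Transient HepG2 transfectants, 24 h compound exposure, GAL4-UAS reporter mRNA by RT-PCR/6-FAM labelling/capillary electrophoresis; positive direction vs DMSO.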

[17] = ATG_TGFb_CIS: Attagene CIS-FACTORIAL HepG2 Assay for human Transforming Growth Factor (TGF) (AID 2282967); conditions: HepG2 Attagene CIS TGFb reporter, mRNA transcription; actives raise or lower the signal
In short: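 HepG2 cells transiently transfected with cis-promoter-driven multiplexed reporter units; 24 h compound exposure. Reporter mRNA measured by RT-PCR, 6-FAM labeling, HpaI digestion and capillary electrophoresis; bidirectional fit versus DMSO baseline.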

[18] = ATG_M_19_TRANS: Attagene TRANS-FACTORIAL HepG2 Assay for M19 Transcription Factor (Internal Marker) (AID 2282974; active = hit-call score of the fitted dose curve at least 0.9, where 1 is the maximum); conditions: HepG2 Attagene TRANS-FACTORIAL M19 internal marker reporter
In short: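 After transfection of HepG2 with GAL4-UAS-driven reporter constructs, cells are dosed for 24 h. Total RNA is reverse-transcribed, reporter sequences PCR-amplified and labelled, then HpaI-digested and sized by capillary electrophoresis.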

[19] = ATG_GAL4_TRANS: Attagene TRANS-FACTORIAL HepG2 Assay for GAL4 (Internal Marker) (AID 2282976; active = hit-call score of the fitted dose curve at least 0.9, where 1 is the maximum); conditions: HepG2 Attagene TRANS GAL4 internal marker reporter
In short: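 HepG2 cells transiently transfected with multiplexed GAL4-UAS reporter constructs were dosed for 24 h. Reporter mRNA was measured by RT-PCR, 6-FAM primer extension, HpaI digestion and capillary electrophoresis, and gain of signal was fitted relative to DMSO.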

Measured: AC50

Sequence of Paired box protein Pax-6 (Homo sapiens) (P26367 whole entry, looked up): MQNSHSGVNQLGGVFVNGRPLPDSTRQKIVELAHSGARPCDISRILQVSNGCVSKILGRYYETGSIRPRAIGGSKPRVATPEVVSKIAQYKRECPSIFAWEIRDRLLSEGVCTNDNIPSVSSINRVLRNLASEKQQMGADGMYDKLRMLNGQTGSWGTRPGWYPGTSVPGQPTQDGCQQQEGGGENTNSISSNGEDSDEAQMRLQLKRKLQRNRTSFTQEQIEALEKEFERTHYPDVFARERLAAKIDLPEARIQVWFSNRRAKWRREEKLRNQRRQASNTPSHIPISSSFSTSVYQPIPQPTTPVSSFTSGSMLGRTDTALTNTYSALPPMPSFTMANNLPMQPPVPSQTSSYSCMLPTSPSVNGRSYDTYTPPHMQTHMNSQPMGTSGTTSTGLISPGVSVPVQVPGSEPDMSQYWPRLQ
Sequence of Steroid hormone receptor ERR1 (Homo sapiens) (P11474 whole entry, looked up, the tested form may be a part): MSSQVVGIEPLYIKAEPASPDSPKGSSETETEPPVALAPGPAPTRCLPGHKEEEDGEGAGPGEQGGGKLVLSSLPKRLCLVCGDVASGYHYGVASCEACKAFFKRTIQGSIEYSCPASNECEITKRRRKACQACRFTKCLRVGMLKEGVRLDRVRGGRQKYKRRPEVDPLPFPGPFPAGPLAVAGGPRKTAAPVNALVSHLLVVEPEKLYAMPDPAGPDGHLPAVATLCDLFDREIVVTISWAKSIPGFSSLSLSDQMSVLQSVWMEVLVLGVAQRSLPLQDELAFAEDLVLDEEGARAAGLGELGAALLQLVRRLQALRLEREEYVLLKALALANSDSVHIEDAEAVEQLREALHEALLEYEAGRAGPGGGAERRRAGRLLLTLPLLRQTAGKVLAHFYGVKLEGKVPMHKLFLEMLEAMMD
Sequence of Estrogen-related receptor gamma (Homo sapiens) (P62508 whole entry, looked up, the tested form may be a part): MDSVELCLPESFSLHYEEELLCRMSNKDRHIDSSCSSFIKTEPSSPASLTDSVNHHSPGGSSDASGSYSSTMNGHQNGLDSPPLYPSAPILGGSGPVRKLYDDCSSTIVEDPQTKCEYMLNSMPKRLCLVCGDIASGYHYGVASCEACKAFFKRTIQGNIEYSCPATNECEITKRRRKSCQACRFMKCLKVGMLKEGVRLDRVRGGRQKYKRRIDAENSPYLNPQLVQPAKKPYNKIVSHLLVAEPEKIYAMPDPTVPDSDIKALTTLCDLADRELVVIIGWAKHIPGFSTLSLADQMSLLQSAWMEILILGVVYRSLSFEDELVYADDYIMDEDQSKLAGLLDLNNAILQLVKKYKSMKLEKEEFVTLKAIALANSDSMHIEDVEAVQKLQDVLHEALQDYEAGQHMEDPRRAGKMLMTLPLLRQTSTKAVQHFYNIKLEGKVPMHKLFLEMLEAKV
Sequence of Signal transducer and activator of transcription 3 (Homo sapiens) (P40763 whole entry, looked up): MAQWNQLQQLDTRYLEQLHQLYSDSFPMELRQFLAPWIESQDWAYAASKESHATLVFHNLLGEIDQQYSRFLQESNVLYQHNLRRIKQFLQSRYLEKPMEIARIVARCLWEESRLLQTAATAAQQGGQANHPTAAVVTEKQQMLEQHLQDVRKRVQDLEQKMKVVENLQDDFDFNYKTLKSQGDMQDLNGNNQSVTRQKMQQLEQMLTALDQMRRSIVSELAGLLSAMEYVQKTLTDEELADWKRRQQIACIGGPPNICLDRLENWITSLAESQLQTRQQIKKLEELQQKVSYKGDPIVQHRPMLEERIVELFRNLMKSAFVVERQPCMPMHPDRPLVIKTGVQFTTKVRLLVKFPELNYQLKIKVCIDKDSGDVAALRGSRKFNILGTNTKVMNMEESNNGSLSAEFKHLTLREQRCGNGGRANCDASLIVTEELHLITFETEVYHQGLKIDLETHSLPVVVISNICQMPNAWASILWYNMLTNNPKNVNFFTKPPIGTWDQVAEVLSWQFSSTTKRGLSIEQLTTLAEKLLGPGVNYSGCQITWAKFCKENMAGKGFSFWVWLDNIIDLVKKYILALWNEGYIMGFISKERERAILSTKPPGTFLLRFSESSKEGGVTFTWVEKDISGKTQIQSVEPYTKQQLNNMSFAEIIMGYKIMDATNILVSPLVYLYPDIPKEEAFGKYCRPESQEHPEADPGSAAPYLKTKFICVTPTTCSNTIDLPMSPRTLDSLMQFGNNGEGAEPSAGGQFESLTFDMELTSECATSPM
Sequence of X-box-binding protein 1 (Homo sapiens) (P17861 whole entry, looked up, the tested form may be a part): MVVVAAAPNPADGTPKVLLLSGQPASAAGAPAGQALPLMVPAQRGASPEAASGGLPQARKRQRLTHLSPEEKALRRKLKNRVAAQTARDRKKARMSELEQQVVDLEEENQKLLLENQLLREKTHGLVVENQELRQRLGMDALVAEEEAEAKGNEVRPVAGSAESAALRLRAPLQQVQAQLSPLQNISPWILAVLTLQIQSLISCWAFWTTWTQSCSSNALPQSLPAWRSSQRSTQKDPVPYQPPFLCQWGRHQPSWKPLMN
Sequence of Transcription factor Sp1 (Homo sapiens) (P08047 whole entry, looked up): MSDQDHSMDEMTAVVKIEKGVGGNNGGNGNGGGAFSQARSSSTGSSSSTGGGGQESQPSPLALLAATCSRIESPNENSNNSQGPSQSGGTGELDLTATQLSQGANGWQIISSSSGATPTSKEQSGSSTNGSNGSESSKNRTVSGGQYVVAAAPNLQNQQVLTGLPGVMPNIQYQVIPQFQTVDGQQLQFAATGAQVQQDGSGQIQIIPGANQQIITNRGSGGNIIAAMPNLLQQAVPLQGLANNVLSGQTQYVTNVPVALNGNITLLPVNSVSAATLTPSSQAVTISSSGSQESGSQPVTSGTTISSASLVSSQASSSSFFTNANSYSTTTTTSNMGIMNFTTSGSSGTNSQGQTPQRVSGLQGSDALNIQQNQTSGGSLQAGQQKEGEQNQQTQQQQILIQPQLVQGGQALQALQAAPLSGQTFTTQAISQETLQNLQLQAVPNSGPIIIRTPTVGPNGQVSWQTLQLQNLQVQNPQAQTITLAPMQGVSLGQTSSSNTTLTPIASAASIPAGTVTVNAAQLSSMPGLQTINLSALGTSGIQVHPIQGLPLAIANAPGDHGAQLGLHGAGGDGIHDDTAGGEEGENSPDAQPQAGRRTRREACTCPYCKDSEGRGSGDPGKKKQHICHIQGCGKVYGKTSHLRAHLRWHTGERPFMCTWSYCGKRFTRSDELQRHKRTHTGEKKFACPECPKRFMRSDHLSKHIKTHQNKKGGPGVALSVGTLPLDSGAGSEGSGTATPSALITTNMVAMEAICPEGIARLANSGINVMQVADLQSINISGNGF
Sequence of Nuclear receptor subfamily 1 group I member 3 (Homo sapiens) (Q14994 whole entry, looked up, the tested form may be a part): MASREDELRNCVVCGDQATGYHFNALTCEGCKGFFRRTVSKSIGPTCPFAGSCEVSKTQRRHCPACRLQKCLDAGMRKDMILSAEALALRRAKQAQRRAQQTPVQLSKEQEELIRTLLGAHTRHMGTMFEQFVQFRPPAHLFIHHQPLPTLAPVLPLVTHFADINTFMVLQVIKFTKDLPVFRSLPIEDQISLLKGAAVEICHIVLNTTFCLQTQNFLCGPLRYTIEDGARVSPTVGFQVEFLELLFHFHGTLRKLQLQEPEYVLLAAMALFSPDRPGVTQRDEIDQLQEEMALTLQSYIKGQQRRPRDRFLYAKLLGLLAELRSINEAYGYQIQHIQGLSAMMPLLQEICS

CCCC(C)=O
not listed: [13] | [14] | [15] | [16] | [17] | [18] | [19]
inactive: all other assays above

COc1ccc(OC)c(N=Nc2c(O)ccc3ccccc23)c1
active: [2] 3.46 µM
not listed: [12] | [17] | [18] | [19]
inactive: all other assays above

CCCCC(CC)(CO)CO
not listed: [11] | [15] | [16]
inactive: all other assays above

CCC1CCCCC1
not listed: [10] | [12] | [14] | [16] | [19]
inactive: all other assays above

CCCSc1ccc2nc(NC(=O)OC)[nH]c2c1
not listed: [11] | [14] | [15] | [16] | [19]
inactive: all other assays above

C[N+](C)(C)CCCCCC[N+](C)(C)C
not listed: [10] | [13] | [14] | [15] | [16] | [17]
inactive: all other assays above

O=C(CC(=O)c1ccccc1)c1ccccc1
inactive: [8] | [9] | [10] | [11] | [13]
active: [1] 100 µM | [2] 25.3 µM | [3] 3.67 µM | [4] 26.7 µM | [5] 100 µM | [6] 94.3 µM | [7] 67.7 µM | [12] 45.1 µM

COC(C)(C)CCO
not listed: [11] | [14] | [15]
inactive: all other assays above

CCc1ccc(O)cc1
active: [2] 32.3 µM
not listed: [10] | [14] | [15]
inactive: all other assays above

IC(I)I
active: [2] 5.98 µM
not listed: [10] | [13] | [14] | [19]
inactive: all other assays above

C=COCCOCCOC=C
not listed: [14] | [15] | [16] | [17]
inactive: all other assays above

O=C1OC2(c3ccccc31)c1ccc(O)c(Br)c1Oc1c2ccc(O)c1Br
active: [2] 15.9 µM | [13] 27.3 µM
not listed: [10] | [11] | [14] | [15] | [16] | [18] | [19]
inactive: all other assays above

[Cl][Au]([Cl])[Cl]
not listed: [11] | [14] | [15] | [18] | [19]
inactive: all other assays above

BrCc1cccc(Oc2ccccc2)c1
active: [2] 26.3 µM | [10] 100 µM
not listed: [9] | [15]
inactive: all other assays above

CC/C=C\CC/C=C/CO
active: [2] 27.3 µM
not listed: [11] | [13] | [14] | [15]
inactive: all other assays above

O=C1OC(=O)c2c(Cl)c(Cl)c(Cl)c(Cl)c21
active: [3] 177 µM
not listed: [13] | [14]
inactive: all other assays above

C=C[Si]1(C)O[Si](C)(C=C)O[Si](C)(C=C)O[Si](C)(C=C)O1 (centres undefined)
active: [2] 2.51 µM
not listed: [10] | [14] | [15] | [16] | [19]
inactive: all other assays above

C#CC(C)(O)CC(C)C (centres undefined)
not listed: [10] | [16] | [19]
inactive: all other assays above
